# Data reported in PubChem BioAssay (Tox21).
# A number with no mark means an inactive call. Records with an inconclusive call do not appear. Where a call stands in place of a potency, no number is given. Calls of active or inactive are those of the source. Calls come from the whole dose curve.
# How the values were obtained:
# [1] = target: Acetylcholinesterase (Homo sapiens) (UniProt P22303); assay: Acetylcholinesterase (AChE) small molecule antagonists: colormetric cell-based qHTS assay (AID 1347395); note: nearly all actives have a fitted effect of over 30% in size; note: potency is the fitted concentration of half-maximal effect
# Chain of Acetylcholinesterase (Homo sapiens) (P22303 whole entry, looked up): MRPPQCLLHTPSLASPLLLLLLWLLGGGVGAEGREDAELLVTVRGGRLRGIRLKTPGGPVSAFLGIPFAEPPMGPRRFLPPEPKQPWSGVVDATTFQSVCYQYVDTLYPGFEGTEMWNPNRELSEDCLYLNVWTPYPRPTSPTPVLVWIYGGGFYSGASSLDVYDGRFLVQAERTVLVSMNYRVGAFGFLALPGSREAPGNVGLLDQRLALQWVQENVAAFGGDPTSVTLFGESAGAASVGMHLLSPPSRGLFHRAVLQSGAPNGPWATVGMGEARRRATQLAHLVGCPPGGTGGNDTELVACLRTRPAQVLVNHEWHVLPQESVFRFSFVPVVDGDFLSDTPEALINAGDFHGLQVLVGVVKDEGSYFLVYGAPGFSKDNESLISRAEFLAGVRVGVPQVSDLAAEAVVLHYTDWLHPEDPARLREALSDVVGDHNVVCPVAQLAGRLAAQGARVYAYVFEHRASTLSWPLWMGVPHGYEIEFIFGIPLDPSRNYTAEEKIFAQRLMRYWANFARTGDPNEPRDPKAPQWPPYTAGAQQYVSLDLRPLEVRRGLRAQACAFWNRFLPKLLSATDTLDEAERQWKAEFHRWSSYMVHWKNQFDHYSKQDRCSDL
# Outline: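 In this cell-based qHTS, attached SH-SY5Y cells were treated with test chemicals for 30 min, after which acetylthiocholine hydrolysis was followed by DTNB colour development over 90 min at 37 C.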
# [2] = target: Acetylcholinesterase (Homo sapiens) (UniProt P22303); assay: Acetylcholinesterase (AChE) small molecule antagonists: enzyme-based qHTS assay (AID 1347397); conditions: Potency: AChE enzyme activity inhibition; outcome: AChE enzyme activity inhibition; note: nearly all actives have a fitted effect of over 55% in size; note: potency is the fitted concentration of half-maximal effect
# Outline: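 Human recombinant acetylcholinesterase; substrate acetylthiocholine; thiocholine quantified with DTNB (colorimetric). Compound preincubation 30 min RT; reaction 10 min RT.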
# [3] = target: Acetylcholinesterase (Homo sapiens) (UniProt P22303); assay: Acetylcholinesterase (AChE) small molecule antagonists: enzyme-based qHTS assay with human liver microsomes (AID 1347399); conditions: Potency: qHTS inhibition; outcome: qHTS inhibition; note: nearly all actives have a fitted effect of over 60% in size
# Outline: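 Recombinant human AChE (50 mU/mL in the enzyme mix) and human liver microsomes (0.25 mg/mL final) were preincubated with compound and NADPH (0.25 mg/mL final) for 30 min at 37 C. Acetylthiocholine/DTNB was then added; thiocholine was read colorimetrically after 10 min at room temperature.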
# [4] = target: Acetylcholinesterase (Homo sapiens) (UniProt P22303); assay: Acetylcholinesterase (AChE) small molecule antagonists: fluorescence cell-based qHTS assay (AID 1347398); conditions: Potency: AChE activity; outcome: AChE activity; note: nearly all actives have a fitted effect of over 50% in size; note: potency is the fitted concentration of half-maximal effect
# Outline: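 Thiocholine generated from acetylthiocholine by SH-SY5Y cell AChE is detected with Thiolite Green (Ex/Em 490/520 nm) after 40 min at room temperature, following 30 min compound pretreatment at 37 C.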
smiles,measurement,setting,value
CCCC(=O)O[C@]1(C(=O)COC(=O)CC)CC[C@H]2[C@@H]3CCC4=CC(=O)CC[C@]4(C)[C@H]3[C@@H](O)C[C@@]21C,"activity, negative = inhibition",[1],0.0881% [at 23.6 µM]
same,"activity change, negative = inhibition",[2],0.139% [at 23.6 µM]
same,"activity change, negative = inhibition",[3],-1.51% [at 23.6 µM]
C=CCN1C[C@H](C(=O)N(CCCN(C)C)C(=O)NCC)C[C@@H]2c3cccc4[nH]cc(c34)C[C@H]21,Potency,[1],34.7 µM (active)
same,Potency,[2],inactive
same,Potency,[3],inactive
O=S1(=O)CC(Cl)(Cl)C(Cl)(Cl)C1,Potency,[1],71 µM (active)
same,Potency,[4],inactive
O=C(Nc1cccc2c(=O)cc(-c3nn[nH]n3)oc12)c1ccc(OCCCCc2ccccc2)cc1,Potency,[1],inactive
same,Potency,[2],27.5 µM (active)
same,Potency,[3],inactive
CC1=C(C)C(=O)C(CCCCC#CCCCC#CCO)=C(C)C1=O,Potency,[1],inactive
same,Potency,[2],inactive
same,Potency,[3],inactive
Nc1c(NC/C=C\COc2cc(CN3CCCCC3)ccn2)c(=O)c1=O,Potency,[1],13.5 µM (active)
same,"activity change, negative = inhibition",[4],-23% [at 23.8 µM]
same,"activity change, negative = inhibition",[3],0.669% [at 23.6 µM]
COc1cc(S(=O)(=O)O)c(C)cc1N=Nc1c(O)ccc2cc(S(=O)(=O)O)ccc12,Potency,[1],inactive
same,Potency,[2],inactive
same,Potency,[3],inactive
OC1(c2ccccc2)CCNCC1,Potency,[1],inactive
same,Potency,[2],inactive
same,Potency,[3],inactive
CCOC(=O)c1ccccc1C(=C1C=C(Br)C(=O)C(Br)=C1)c1cc(Br)c(O)c(Br)c1,Potency,[1],inactive
same,Potency,[4],inactive
same,Potency,[3],inactive
Nc1c(N=Nc2ccc(-c3ccc(N=Nc4cc(S(=O)(=O)O)c5ccccc5c4N)cc3)cc2)cc(S(=O)(=O)O)c2ccccc12,Potency,[1],79.6 µM (active)
same,Potency,[4],71 µM (active)
same,Potency,[3],inactive
